Experimental findings from PubChem BioAssay (NCATS) are described below.

Where “and” joins values, the source holds several entries; their conditions need not be identical. Equal values may be shown once. Records with an inconclusive call do not appear. A number with no mark means an inactive call. Calls of active or inactive are those of the source. Calls come from the whole dose curve; as a rule, active = well fitted curve in the direction sought with a large enough effect; inconclusive = small, poorly fitted or top-dose-only effect, or another doubt; inactive = no such curve, though single readings can be large; an effect the other way counts as inactive or inconclusive.

A short description of one assay: P-glycoprotein substrates identified in KB-3-1 adenocarcinoma cell line, qHTS therapeutic library screen (AID 1346986). Note: nearly all actives have a fitted effect of over 60% in size. The note with it: KB-3-1 parental cells viability, CellTiter-Glo, 72 h; series mostly up to 44.5 µM; activity change, negative = cytotoxicity: at the top concentration. The method in brief: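 Compounds were tested in dose-response against KB-3-1 and KB-8-5-11 cells at 37 degree C for 72 h, and viability was measured by luminescence. AC50 values came from curve fitting with class-based activity calls.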
(In general: In qHTS, concentration-response curves come from the screen itself.)
On to `CCN1CCN(C(=O)N[C@H](C(=O)N[C@@H]2C(=O)N3C(C(=O)O)=C(CSc4nnnn4C)CS[C@@H]23)c2ccc(O)cc2)C(=O)C1=O`, for which the outcome is “inactive [at 9.29 µM]”. Take `N#CC(=Cc1ccc(O)c(O)c1)C(=O)NCc1ccccc1`: the outcome was inactive. The same measure, in the same setting: next, `OC[C@@H](O)[C@@H](O)[C@H](O)[C@@H](O)CO`: “inactive”.

As to `C=Cc1c(C)c2cc3nc(cc4[nH]c(cc5nc(cc1[nH]2)C(C)=C5CCC(=O)O)c(CCC(=O)OC)c4C)[C@@]1(C)C3=CC=C(C(=O)OC)[C@H]1C(=O)OC`, the outcome was inactive. Same read-out and setting: next, `COc1ccc2cc([S+]([O-])Cc3ncc(C)c(OC)c3C)nc2c1`: “inactive”.

A further assay is described as follows: P-glycoprotein substrates identified in KB-8-5-11 adenocarcinoma cell line, qHTS therapeutic library screen (AID 1346987). For activity change, negative = cytotoxicity: % is set by controls: 0 for no effect and ±100 for the full control effect. Note: nearly all actives have a fitted effect of over 65% in size. Note: potency is the fitted concentration of half-maximal effect. Conditions: KB-8-5-11 (P-gp overexpressing) viability, CellTiter-Glo, 72 h; series mostly up to 44.5 µM; activity change, negative = cytotoxicity: at the top concentration. The method in brief:
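KB-8-5-11: colchicine-selected sub-line of KB-3-1 over-expressing P-gp; assay medium lacked colchicine. 72 h drug exposure at 37 degree C, CellTiter-Glo.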
Consider `CCCCCCCCCCCCc1ccc(S(=O)(=O)Nc2nncs2)cc1`, for which the “activity change, negative = cytotoxicity” value is -2.92%. For the compound `C[C@@]12C[C@@]3(O)O[C@@H](O1)[C@]1(COC(=O)c4ccccc4)[C@@H]3C[C@@]12O[C@@H]1O[C@H](CO)[C@@H](O)[C@H](O)[C@@H]1O`, the result was inactive.

For `C=C1C[C@@]2(O)O[C@@]3(C[C@H]2C(C)C)[C@H](C)CC[C@H]13`, the compound was classed as inactive. Regarding `Cc1cnc(Nc2ccc(N3CCN(C)CC3)cc2)nc1Nc1cccc(S(=O)(=O)NC(C)(C)C)c1`, the Potency was 11.8 µM (active) and 7.31 µM (active).

For `O=c1[nH]c(=O)n([C@H]2C[C@@H](O)[C@@H](CO)O2)cc1C=CBr`, the outcome was inactive. On to `CC(=O)C1=C(O)C=C2Oc3c(C(C)=O)c(O)c(C)c(O)c3C2(C)C1=O` (centres undefined), for which the “activity change, negative = cytotoxicity” value is 3.99%. Regarding `CC(C)N(CC[C@H](c1ccccc1)c1cc(CO)ccc1O)C(C)C`, the call was inactive. `COc1ccc([C@@H]2CNC(=O)C2)cc1OC1CCCC1`: the “activity change, negative = cytotoxicity” value is 2.14%.

Take `CNC(=O)Nc1ccc(-c2nc(N3CC4CCC(C3)O4)c3cnn(C4CCC5(CC4)OCCO5)c3n2)cc1`: the Potency was 14.8 nM (active) and 184 nM (active). Regarding `CC(=O)N[C@H]1[C@@H]([C@H](O)[C@H](O)CO)OC(C(=O)O)=C[C@@H]1N=C(N)N`, the call was inactive. As to `CC(C)(C)c1nc2c3cc[nH]c(=O)c3c3cc(F)ccc3c2[nH]1`, the Potency is 5.17 µM (active). Take `CON=C(C(=O)N[C@@H]1C(=O)N2C(C(=O)O)=C(CSC(=O)c3ccco3)CS[C@H]12)c1csc(N)n1`: the outcome was inactive.

In the case of `CC(=O)O[C@H]1C[C@@H]2CC[C@H]3[C@H]4C[C@H]([N+]5(C)CCCCC5)[C@@H](OC(C)=O)[C@@]4(C)CC[C@@H]3[C@@]2(C)C[C@H]1[N+]1(C)CCCCC1`, the “activity change, negative = cytotoxicity” value is 6.79%. Regarding `Cc1ccc2nc(NCCN)c3ncc(C)n3c2c1`, the Potency is 4.18 µM (active) and 6.51 µM (active). As for `CCc1cc(C(C)=NOCc2ccc(C3CCCCC3)c(C(F)(F)F)c2)ccc1CN1CC(C(=O)O)C1`, the compound was classed as inactive. As to `Cc1cn([C@@H]2O[C@H](CO)[C@@H](O)[C@H]2F)c(=O)[nH]c1=O`, the compound was called inactive. Consider `O=C(Nc1ccc(Oc2ccnc3[nH]ccc23)c(F)c1)c1cccn(-c2ccc(F)cc2)c1=O`, for which the “activity change, negative = cytotoxicity” value is 7.3%. As for `CC1(C)O[C@@H]2C[C@H]3[C@@H]4CCC5=CC(=O)C=C[C@]5(C)[C@@H]4[C@@H](O)C[C@]3(C)[C@]2(C(=O)CO)O1`, the “activity change, negative = cytotoxicity” value was 8.02%. For the compound `Cc1cc(C(=O)NOCCO)c(Nc2ccc(I)cc2F)n(C)c1=O`, the Potency result is “inactive”. As to `OCc1ccccc1O[C@@H]1O[C@H](CO)[C@H](O)[C@H](O)[C@H]1O`, the compound was classed as inactive. As for `Cc1ccccc1C(=O)Nc1ccc(C(=O)N2CCCC(O)c3cc(Cl)ccc32)c(C)c1` (centres undefined), the “activity change, negative = cytotoxicity” value was -5.69%.

For the compound `COc1ccc(Nc2cc(-c3cnc(N)nc3)nc(N3CCOCC3)n2)cn1`, the Potency was 1.48 µM (active). As for `O=C(O)CCCCC(CCSCc1ccccc1)SCc1ccccc1` (centres undefined), the compound was classed as inactive.

For `Cc1noc(-c2ccc(CSCCC(=O)O)cc2)c1NC(=O)OC(C)c1ccccc1Cl` (centres undefined), the “activity change, negative = cytotoxicity” value is 9.03%. Consider `CCCCC(=O)O[C@]1(C(=O)CO)[C@@H](C)C[C@H]2[C@@H]3CCC4=CC(=O)C=C[C@]4(C)[C@@]3(F)[C@@H](O)C[C@@]21C`, for which the compound was classed as inactive. Still for that read-out and setting: next, `COc1cc(C)c(C=CC(C)=CC=CC(C)=CC(=O)O)c(C)c1C`: “inactive”. In the case of `C[N+]1(C)[C@@H]2C[C@@H](OC(=O)C(O)(c3cccs3)c3cccs3)C[C@H]1[C@@H]1O[C@@H]12`, the “activity change, negative = cytotoxicity” value was 6.73%.

Regarding `CC1(C)[C@H](O[C@H]2O[C@H](C(=O)O)[C@@H](O)[C@H](O)[C@H]2O[C@@H]2O[C@H](C(=O)O)[C@@H](O)[C@H](O)[C@H]2O)CC[C@@]2(C)[C@H]1CC[C@]1(C)[C@H]2C(=O)C=C2[C@H]3C[C@@](C)(C(=O)O)CC[C@]3(C)CC[C@]21C`, the “activity change, negative = cytotoxicity” value was 9.32%. The same measure, in the same setting: next, `C[C@H](O)[C@@H]1C(=O)N2C(C(=O)O)=C(S[C@@H]3CN[C@H](CNS(N)(=O)=O)C3)[C@@H](C)[C@@H]12`: 9.68%. On the same count and under the same terms, next, `CN[C@H]1[C@@H](O)[C@@H]2O[C@@H]3O[C@H](C)CC(=O)[C@]3(O)O[C@@H]2[C@@H](NC)[C@H]1O`: 2.58%; `NC1=N[C@H]2[C@H](CS[C@H]2CCCCC(=O)O)N1`: 5.44% [at 17.3 µM]. In the case of `COC(=O)[C@@H]1CC2=CC(=O)CC[C@]2(C)[C@@]23O[C@@H]2C[C@@]2(C)[C@H](CC[C@@]24CCC(=O)O4)[C@@H]13`, the “activity change, negative = cytotoxicity” value is 0.499%.

For the compound `O=C(C[C@@H]1CC=CCCC(=O)O[C@H](c2ccccc2)CNC1=O)NCc1ccc(Cl)cc1`, the compound was classed as inactive. On to `CON=C(C(=O)N[C@@H]1C(=O)N2C(C(=O)O)=C(Cn3ccc(=N)n3CCO)CS[C@H]12)c1csc(N)n1`, for which the “activity change, negative = cytotoxicity” value was 2.12%.

`CCN1CCN(C(=O)N[C@H](C(=O)N[C@@H]2C(=O)N3C(C(=O)O)=C(CSc4nnnn4C)CS[C@@H]23)c2ccc(O)cc2)C(=O)C1=O`: the outcome was “inactive [at 9.29 µM]”. Consider `N#CC(=Cc1ccc(O)c(O)c1)C(=O)NCc1ccccc1`, for which the “activity change, negative = cytotoxicity” value is -23.2%.

On to `OC[C@@H](O)[C@@H](O)[C@H](O)[C@@H](O)CO`, for which the “activity change, negative = cytotoxicity” value was 8.8%. As to `C=Cc1c(C)c2cc3nc(cc4[nH]c(cc5nc(cc1[nH]2)C(C)=C5CCC(=O)O)c(CCC(=O)OC)c4C)[C@@]1(C)C3=CC=C(C(=O)OC)[C@H]1C(=O)OC`, the call was inactive. Take `COc1ccc2cc([S+]([O-])Cc3ncc(C)c(OC)c3C)nc2c1`: the “activity change, negative = cytotoxicity” value was -12.8%.
